This is a sample that favours compounds with a hit; in the whole collection about 12% have one here.
Insulin prom up: MIN6 insulin promoter up-regulation; MIN6 insulin promoter-GFP reporter, high-content imaging; hits give high values; z-score at 5 µM; 190,000 tested, 0.3% active; AID 1625;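 active = z-score above 3 at 5 µM with at least 500 cells counted in the well; inconclusive = wells under 500 cells, flagged as cytotoxic or low count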
KCC2 mod: modulates chloride dependent transport by human KCC2 | Q9H2X9 | KCC2 cells, thallium flux FluoZin-2 fluorescence | B-score of Tl+ flux slope (higher = more flux/activation; lower = inhibition) at 10 µM | 190,000 tested, 2.2% active;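 active = thallium flux slope and its plate-corrected score both differing from the plate sample mean at a set confidence after two filtering rounds, in either direction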;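 note: slope of fluorescence scaled to starting intensity during 10 to 20 s after thallium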
ROMK primary: modulators of human ROMK potassium channel | B-score at 10 µM | 130,000 tested, 2% active | Tet-inducible ROMK, thallium flux fluorescence; actives lie on both sides;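 active = signal ratio slope over the read window, or its plate-corrected B-score, at least 3 SD from the plate mean, either direction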;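 note: B-score of the F/F0 ratio slope over 7 to 12 s after thallium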
Target sequence (P48048 whole entry, looked up): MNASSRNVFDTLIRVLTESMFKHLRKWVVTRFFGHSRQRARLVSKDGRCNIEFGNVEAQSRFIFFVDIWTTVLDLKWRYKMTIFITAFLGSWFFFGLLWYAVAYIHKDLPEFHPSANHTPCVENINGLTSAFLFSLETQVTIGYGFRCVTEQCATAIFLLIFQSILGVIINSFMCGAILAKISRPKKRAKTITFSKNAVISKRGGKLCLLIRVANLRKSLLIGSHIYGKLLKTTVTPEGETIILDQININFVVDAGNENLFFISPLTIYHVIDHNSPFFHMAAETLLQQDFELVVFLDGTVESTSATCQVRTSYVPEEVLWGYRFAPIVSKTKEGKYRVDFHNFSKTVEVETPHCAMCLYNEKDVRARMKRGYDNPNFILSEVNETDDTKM
Insulin prom inh: TRM-6 insulin promoter activity inhibition; 130,000 tested, 0.9% active; inhibition, % at 2 µM; AID 1273; TRM-6 cells (human fetal islet line), insulin promoter-eGFP reporter, imaging; reporter expression induced with tamoxifen;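 active = inhibition above the mean plus 3 SD, with well images judged a real hit on visual review, cut at about 60% in these data, passing the limit was not always enough; inconclusive = inhibition over the cutoff but images rejected on review; inactive = inhibition not above the cutoff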
WT yeast gro inh: growth inhibition of WT yeast, mitochondrial fusion screen | inhibition, % at 10 µM | AID 1362 | 190,000 tested, 2.1% active | mitochondrial fusion phenotypic screen, WT strain; in the data active = inhibition above about 58%; tested in S. cerevisiae
L major viab: inhibitors of Leishmania major promastigote growth | Leishmania major promastigotes, resazurin fluorescence viability | inhibition, % at 10 µM | 200,000 tested, 9% active | AID 1063; in the data active = inhibition above about 50%;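 note: promastigotes grown with compound for 44 hours at 28 °C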
KCC2 sec1: KCC2 (human) modulation, secondary assay | shares compounds with KCC2 mod | normalised thallium flux (F/F0 slope) at 10 µM | HEK293-KCC2, thallium flux, FluoZin2 fluorescence; hits give high values | 3,700 tested, 15% active;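 active = thallium flux slope above the same plate's solvent-only control mean plus 3 SD; inconclusive = the two replicate wells disagree; inactive = no significant difference from solvent-only control wells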
KCC2 bumet counter: bumetanide-insensitive thallium flux in KCC2 cells with ouabain, counter-screen; shares compounds with KCC2 mod; HEK293-KCC2 + bumetanide/ouabain, thallium flux FluoZin2; hits give high values; normalized thallium flux at 10 µM; 3,700 tested, 49% active; AID 1714;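 active = thallium entry rate above the same plate's blocked-transporter control wells by more than 3 SD; inconclusive = the two repeat wells disagree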;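 note: raw slope of fluorescence over initial fluorescence between 10 and 20 s after thallium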
KCC2 secondary2: KCC2 (human) modulation, second secondary assay; HEK293-KCC2, thallium flux FluoZin2 fluorescence; actives lie on both sides; F/F0 rise rate, 10–20 s post-thallium; shares compounds with KCC2 mod; AID 1715; normalized thallium flux at 10 µM; 3,700 tested, 23% active;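 active = thallium flux slope more than 3 SD above or below the plate's solvent-only control mean, mostly below; inconclusive = the two repeat wells disagreed; inactive = no significant shift from solvent-only controls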
HEK counter1: parental HEK flux effect, counter-screen; shares compounds with KCC2 mod; HEK293 parental cells, thallium flux FluoZin2, ouabain; baseline-ratio fluorescence slope, 10–20 s after thallium; thallium flux rate (normalised fluorescence) at 10 µM; 3,700 tested, 46% active;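 active = thallium flux rate significantly above the same plate's solvent-only control wells, beyond their mean plus 3 SD; inconclusive = the two replicate wells gave conflicting results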
KCC2 ouabain: KCC2 (human) modulation, ouabain retest | shares compounds with KCC2 mod | HEK293-KCC2, thallium flux FluoZin2 fluorescence; bidirectional: low = inhibitor, high = activator | raw Tl+ flux slope (below DMSO = inhibition, above = activation) at 10 µM | 3,700 tested, 48% active;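 active = thallium flux slope beyond 3 SD from same-plate DMSO control mean in most replicates, usually higher, sometimes lower; inconclusive = repeat tests gave conflicting results; inactive = no significant difference from controls in most replicates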;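 note: slope of initial-normalized fluorescence between seconds 10 and 20 after thallium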
HEK293 Tl flux2: counter-screen for KCC2 modulators: effect in parental HEK293 cells | thallium flux FluoZin-2 fluorescence slope | thallium flux slope at 10 µM | 3,700 tested, 33% active | shares compounds with KCC2 mod | AID 1718;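 active = thallium flux slope above the same plate's solvent-control mean plus 3 SD in both duplicate wells; inconclusive = duplicate wells that disagreed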;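 note: run without ouabain in cells lacking the KCC2 cotransporter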
Each line names hits and unclear results; the compound was inactive in the other large screens (follow-up assays come after a bar, where shown).

CNC(=O)CS(=O)CC(=O)Nc1cc(OC(C)C)c(Cl)cc1Cl (stereo not given)	none (no result: Insulin prom inh)
Cc1ccc(SCc2cc(=O)[nH]c(N3CCN(Cc4ccc5c(c4)OCO5)CC3)n2)cc1	none (no result: KCC2 mod, ROMK primary)
C=C1CCN([C@@H](C)C(=O)NCc2ccc(Cl)cc2)S(=O)(=O)c2ccccc21	none (no result: ROMK primary, Insulin prom inh, WT yeast gro inh, L major viab)
S=C(Nc1ccccc1Cl)NC1CCC(NC(=S)Nc2ccccc2Cl)CC1 (stereo not given)	none (no result: Insulin prom inh)
COCCN1C(=O)C(O)=C(C(=O)c2ccco2)C1c1cccc(Oc2ccccc2)c1 (stereo not given)	KCC2 mod -6.9 (no result: ROMK primary, Insulin prom inh) | KCC2 sec1 inactive | KCC2 bumet counter inactive | KCC2 secondary2 inconclusive | HEK counter1 0.0063 | KCC2 ouabain 0.017 | HEK293 Tl flux2 inactive
Cn1c(=O)n(Cc2ccco2)c(=N)c2c3c(sc21)CCC3	none
CCOC(=O)c1csc(Nc2nc3ccc(F)cc3s2)n1	KCC2 mod 27, L major viab 95 (no result: ROMK primary, Insulin prom inh) | KCC2 sec1 0.02 | KCC2 bumet counter 0.079 | KCC2 secondary2 inactive | HEK counter1 0.056 | KCC2 ouabain 0.057 | HEK293 Tl flux2 0.018
Fc1ccc(C(c2nnnn2Cc2ccccc2)N2CCSCC2)cc1 (stereo not given)	none (no result: Insulin prom up)
Cc1ccc(S(=O)(=O)NCCCNc2ccc([N+](=O)[O-])cc2)cc1	none (no result: Insulin prom up)
Cc1cccc(N2CCN(C(=O)CCCn3c(=S)[nH]c4cc5c(cc4c3=O)OCO5)CC2)c1C	L major viab 64 (no result: KCC2 mod) | KCC2 sec1 inactive | KCC2 bumet counter 0.012 | KCC2 secondary2 inactive | HEK counter1 inconclusive | KCC2 ouabain inconclusive | HEK293 Tl flux2 inconclusive
O=C(Nc1ccccc1)c1ccc(CN2CCc3ccccc3C2)cc1	none (no result: Insulin prom up)
CCn1c(-c2cc(-c3cc(C)ccc3C)nc3ccccc23)n[nH]c1=S	none
CCC(C)C(=O)Nc1cc(OC)c(OC)cc1C(=O)O (stereo not given)	none
O=C(Nc1nnc(SCc2ccc(F)cc2)s1)c1ccccn1	KCC2 mod 44, L major viab 99 | KCC2 sec1 inactive | KCC2 bumet counter 0.039 | KCC2 secondary2 inconclusive | HEK counter1 0.036 | KCC2 ouabain 0.036 | HEK293 Tl flux2 0.027
Cc1ccc(NC(=O)N2CCCC2C(=O)NCCC2=CCCCC2)cc1 (stereo not given)	none (no result: Insulin prom inh)
COc1cc(CSc2nnnn2-c2ccc(C)cc2)cc(OC)c1OC	none (no result: ROMK primary, Insulin prom inh)
Cc1sc(NC(=O)c2ccco2)nc1-c1ccccc1	none (no result: ROMK primary)
Cc1nc(N2CCOCC2)c2c3c(sc2n1)CCC3	KCC2 mod 14 (no result: Insulin prom inh) | KCC2 sec1 inactive | KCC2 bumet counter 0.017 | KCC2 secondary2 inactive | HEK counter1 0.016 | KCC2 ouabain 0.032 | HEK293 Tl flux2 0.011
CCOc1ccc(OCCCN(C)C)cc1	none
COc1ccc(/C(O)=C/c2nc3ccccc3n(-c3ccccc3)c2=O)cc1	none (no result: Insulin prom up, WT yeast gro inh)
CCN(CC)/C(=N/O)NC(=O)NS(=O)(=O)c1ccc(C)cc1	none
Cn1c(-c2sccc2OCc2ccc(Cl)cc2Cl)n[nH]c1=S	KCC2 mod 5.24, WT yeast gro inh 64.0 (no result: Insulin prom inh) | KCC2 sec1 inactive | KCC2 bumet counter 0.0134 | KCC2 secondary2 inactive | HEK counter1 0.0118 | KCC2 ouabain inactive | HEK293 Tl flux2 0.012
CSCCC1NC(=O)N(CC(=O)N2N=C(c3ccc(Cl)cc3)CC2c2ccco2)C1=O (stereo not given)	none (no result: Insulin prom inh)
COc1cc(-n2nc(C)c3c2OC(N)=C(C#N)C3c2ccccc2)c(Cl)c(Br)c1O (stereo not given)	KCC2 mod -2.6 (no result: ROMK primary) | KCC2 sec1 inactive | KCC2 bumet counter 0.0028 | KCC2 secondary2 0.027 | HEK counter1 0.0059 | KCC2 ouabain 0.014 | HEK293 Tl flux2 inconclusive
Cc1ccc(Cc2c[nH]c(=S)s2)cc1	KCC2 mod 194, WT yeast gro inh 68 (no result: ROMK primary) | KCC2 sec1 inconclusive | KCC2 bumet counter 0.14 | KCC2 secondary2 0.11 | HEK counter1 0.11 | KCC2 ouabain 0.14 | HEK293 Tl flux2 0.099
O=C1/C(=C/N(C(=O)c2ccco2)c2ccc(Br)cc2)Sc2ccccc21	none
Cc1[nH]n(C(N)=S)c(=O)c1N=Nc1cc(-c2ccc(Br)cc2)[nH]n1	KCC2 mod -6.9, L major viab 57 (no result: Insulin prom inh) | KCC2 sec1 inactive | KCC2 bumet counter inactive | KCC2 secondary2 inactive | HEK counter1 0.0056 | KCC2 ouabain 0.011 | HEK293 Tl flux2 inactive
O=c1[nH]c(NNC(=S)NCc2ccccc2)nc2c1C1(CCCCC1)Cc1ccccc1-2	none
O=C(CN1C(=O)CCC1=O)Nc1nc(-c2ccc(Cl)s2)cs1	none
O=C(O)/C(=C\c1ccc(Cl)c([N+](=O)[O-])c1)c1ccc(S(=O)(=O)N2CCCCC2)s1	KCC2 mod -7.77 (no result: Insulin prom inh) | KCC2 sec1 inactive | KCC2 bumet counter inactive | KCC2 secondary2 inactive | HEK counter1 inactive | KCC2 ouabain 0.0111 | HEK293 Tl flux2 inactive
Cc1ccc(NC(=O)Cc2cn3ccsc3n2)nc1	none (no result: ROMK primary, Insulin prom inh)
CCc1ccc(Nc2nc(N)nc(CSc3nnnn3-c3ccccc3)n2)cc1	none (no result: ROMK primary)
Cc1cc(/C=C(\C#N)C(=O)NCC2CCCO2)c(C)n1-c1ccc(Cl)cc1 (stereo not given)	none (no result: ROMK primary)
CC(C)c1ccc(CNC(=O)C(=O)Nc2nccs2)cc1	KCC2 mod 12 (no result: Insulin prom up, Insulin prom inh) | KCC2 sec1 inconclusive | KCC2 bumet counter 0.019 | KCC2 secondary2 inactive | HEK counter1 0.019 | KCC2 ouabain inconclusive | HEK293 Tl flux2 0.016
CCC1SC2=NC(C)=C(C(=O)OCC(C)C)C(/C=C/c3ccccc3OC)N2C1=O (stereo not given)	none (no result: ROMK primary)
O=C(COc1ccccc1)Nc1nnc(-c2ccc3c(c2)CCCC3)o1	KCC2 mod 8.82 (no result: ROMK primary, Insulin prom inh) | KCC2 sec1 inconclusive | KCC2 bumet counter 0.0606 | KCC2 secondary2 inactive | HEK counter1 0.0243 | KCC2 ouabain 0.0415 | HEK293 Tl flux2 0.0123
CC1=CCC[C@@H]2[C@@](C)(CC/C(C)=C/C(=O)O)[C@H](C)CC[C@@]12C	KCC2 mod 3.5, WT yeast gro inh 73 | KCC2 sec1 inactive | KCC2 bumet counter 0.012 | KCC2 secondary2 inactive | HEK counter1 0.015 | KCC2 ouabain inconclusive | HEK293 Tl flux2 inactive
C/C(=N/NC(=O)c1ccc2c(c1)OCO2)c1ccc(NC(=O)C(F)(F)F)cc1	none

Assay outcomes from PubChem.
